# Hits are enriched below; roughly 3.9% of the tested compounds scored in any of these assays.
# Luciferase inh: blocks Photinus pyralis firefly luciferase activity; P08659; purified firefly luciferase, luminescence, 8 min; Potency, µM (top dose mostly 57.1 µM), without a hit: at the top dose activity change, negative = inhibition, actives largely listed as inhibitors; AID 411; 72,000 tested, 2.2% active; note: % is set by controls: 0 for no effect and ±100 for the full control effect; nearly all actives have a fitted effect of over 40% in size
#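 Compounds were tested as concentration series (qHTS) against purified P. pyralis luciferase with luciferin and 10 uM ATP in 50 mM imidazole pH 7.2, 50 mM KCl, 7 mM MgCl2, 0.01% Tween 20, 0.05% BSA. Luminescence was read after 8 min at ambient temperature.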
# PK Bst: modulators of Bacillus stearothermophilus pyruvate kinase. purified pyruvate kinase, luminescence ATP production; ribose 5-phosphate activator present at AC10. AID 361. Potency, µM. 51,000 tested, 1.2% active; in the data active = potency below about 11 µM; inconclusive = mostly about 12 µM to 25 µM;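 the screen sought inhibitors and activators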;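 note: scaled between full activation by ribose 5 phosphate and full inhibition by luteolin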
# ERK AVP block: vasopressin-driven ERK pathway inhibition; HEK293-V1b, vasopressin-stimulated pERK AlphaScreen; 72,000 tested, 0.99% active; Potency, µM (doses to about 57.5 µM), for the others: at the top dose activity, negative = inhibition, most hits filed as inhibitors; note: % is set by controls: 0 for no effect and ±100 for the full control effect; nearly all actives have a fitted effect of over 55% in size
#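 qHTS, compounds titrated on V1b-expressing HEK293 cells. Preincubation 30 min at 37C, vasopressin 25 nM for 5 min, lysis 10 min, bead incubation 5 hr at room temperature.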
# GBA mod: modulators of human glucocerebrosidase | purified enzyme, resorufin glucoside fluorescence (screen aimed at inhibitors), 20 min | Potency, µM | 48,000 tested, 1.1% active; in the data active = potency below about 15 µM; inconclusive = mostly about 16 µM to 33 µM;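 note: the screen sought inhibitors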
#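 Compounds titrated against 0.2 nM normal enzyme, 30 uM resorufin beta-D-glucopyranoside substrate, citrate/phosphate buffer with taurocholate and tween-20, pH 5.9. Reaction ran 20 min at room temperature; fluorescence (Ex 548/Em 600) gave AC50.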
# Active calls of the source: *; i = inactive; ? = inconclusive; nt = not tested or not shown; [ ] = another dose, or the depositor's remark. Unless noted, calls come from the whole dose curve; as a rule, active = well fitted curve in the direction sought with a large enough effect; inconclusive = small, poorly fitted or top-dose-only effect, or another doubt; inactive = no such curve, though single readings can be large; an effect the other way counts as inactive or inconclusive. Potency is the fitted concentration of half-maximal effect.
SMILES,Luciferase inh,PK Bst,ERK AVP block,GBA mod
O=C(CSc1nnnn1-c1ccc(Cl)cc1)NC(=O)Nc1ccc2c(c1)OCCO2,2.5µM*,>57,11%,>77
COc1ccc2noc3c2c1C(=O)c1ccccc1-3,-6%,nt,?,nt
CCOC(=O)N1CC=C2C(C#N)=C(N)C(C#N)(C#N)[C@H](c3ccc(OC(C)C)c(OCC)c3)[C@H]2C1,0%,>57,-7%,>77
O=C(Nc1ccc(N2CCN(C(=O)c3ccccc3)CC2)c(Cl)c1)c1ccc(Br)o1,-1%[25.5 µM],>26,nt,nt
CC(C)=CC(=O)Nc1ccc2c(c1)OCO2,25µM*,i,1%,>77
CCOC(=O)Nc1ccc(Oc2ccccc2)cc1,-29%,nt,1%,>77
CCCCCOc1ccc(CN2CCOCC2)cc1Cl,25µM*,nt,8%,nt
N[C@@H](CSC1(c2ccc(Cl)cc2)c2ccccc2-c2ccccc21)C(=O)O,3%[11.4 µM],nt,-9%[11.5 µM],nt
Nc1ccc(-c2nc3c(Cl)c(N)ccc3[nH]2)cc1,16µM*,i,7%,nt
c1ccc(-c2nnc(N3CCN(c4ccccn4)CC3)c3ccccc23)cc1,-2%,>57,-20%,14*
CC(=O)Nc1c(I)cc(I)c(C(=O)O)c1I,nt,nt,14%,nt
CCCCCCN1CC(O)=C(c2nc3ccccc3[nH]2)C1=N,-1%,>57,-17%,11*
O=C(c1oc2ccccc2c1CSCc1ccccc1)N1CCN(c2ncccn2)CC1,0%,>57,5µM*,>77
Cc1ccc(O)c(C(=O)CC(=O)c2cccc(F)c2)c1,-2%,nt,7%,nt
Cn1ccnc1SCC(=O)Nc1ccc2ccccc2c1,13µM*,i,-5%,nt
COC(=O)c1ccc(C(NC(=O)OCc2ccccc2)/C(C)=C/[C@@H](C)C(=O)NCc2cccnc2)cc1 (some centres undefined),nt,nt,-3%,nt
CC(=O)N1CCN(c2ccc(Nc3ncnc4c3oc3ccccc34)cc2)CC1,-23%,i,20µM*,?

# Bioassay records (PubChem BioAssay)
